Assay outcomes: PubChem BioAssay, National Center for Advancing Translational Sciences (NCATS)
HT1080-NT tox: kills 2HG-producing HT-1080-NT fibrosarcoma cells; HT-1080-NT fibrosarcoma viability, CellTiter-Glo ATP luminescence, 48 h; Potency, µM (highest dose often 46.1 µM), inactives show top-dose activity, negative = less viability, most hits filed as cytotoxic; 360,000 compounds, 1.6% hits; AID 686970;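 note: NT is the 2HG producing partner of a matched IDH1 knockdown line; potency is the fitted concentration of half-maximal effect; 0% = DMSO-treated cells and -100% = media-only wells without cells; nearly all actives have a fitted effect of over 55% in size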
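Toxicity toward the 2HG-producing NT line was scored as %Activity, normalised to DMSO and no-cell wells, from CellTiter-Glo luminescence after 48 hours' treatment.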
HT1080 IDH1KD tx: toxicity to HT-1080 IDH1 knockdown cells (counter line) | HT-1080 IDH1 knockdown viability, ATP luminescence, 48 h | Potency, µM (highest dose often 46.1 µM), for the others: at the highest dose activity, negative = toxicity, hits mostly cytotoxic | 360,000 compounds, 2% hits | AID 686971;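 note: potency is the fitted concentration of half-maximal effect; 0% = DMSO wells and -100% = cell-free medium wells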
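Luminescent ATP read-out (CellTiter-Glo, 10 min at room temperature) after 48 h compound exposure at 37 °C gave viability of IDH1-knockdown HT-1080 cells. Activity was normalised to DMSO and cell-free wells, then fitted as concentration-response curves.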
TGFb SMAD3 inh: TGF-b pathway inhibition. HepG2 CAGA-GFP TGF-b/SMAD3 reporter, GFP fluorescence, 18 h; TGF-beta stimulated, 500 pg/mL final. Potency, µM (highest dose often 46.1 µM), for the others: at the highest dose activity, negative = inhibition, actives largely listed as inhibitors. 410,000 compounds, 1.2% hits. AID 588855; note: potency is the fitted concentration of half-maximal effect; % is set by controls: 0 for no effect and ±100 for the full control effect; nearly all actives have a fitted effect of over 65% in size
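GFP signal (ex488/em500-530) from TGF-beta-stimulated HEPG2 CAGA-GFP cells, 500 pg/mL final, 18 h at 37 degrees C in DMEM plus 1% FBS, normalized to unstimulated and DMSO-stimulated controls.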
HepG2 tox: counter-screen for TGF-b inhibitors: cytotoxicity in HepG2 cells. HepG2 CAGA-GFP viability, ATP luminescence, 18 h. Potency, µM (titrated, usually from 46.1 µM), for inactives: top-dose activity change, negative = cytotoxicity, actives largely listed as cytotoxic. 410,000 compounds, 0.76% hits. AID 588856; note: potency is the fitted concentration of half-maximal effect
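HepG2 CAGA-GFP cells (1000/well, DMEM with 1% FBS) received compound, then TGF-beta at 500 pg/mL final, and were incubated 18 hours at 37 degrees C. Viability was read by CellTiter-Glo luminescence. Media-only wells were set as complete cell-killing and DMSO as no toxicity.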
Giardia killer: Giardia lamblia killing; 340,000 compounds, 0.15% hits; Giardia lamblia trophozoite viability; activity change, % at 7.66 µM, hits read low; in the data active = activity change below about -80%; inconclusive = between about -30% and that limit;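 note: parasites exposed to compound for two days anaerobically before the ATP read; % is set by controls: 0 for no effect and ±100 for the full control effect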
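Compounds were tested on trophozoites seeded at 100 cells/well and held 48 hrs at 37 deg C anaerobically. An ATP-based luminescent kit measured the remaining live cells.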
IL1B secr inh: inflammasome signaling inhibition, IL-1 beta readout. activity change, % at 57.5 µM. AID 743279. 360,000 compounds, 4.7% hits. THP-1 LPS/ATP IL-1B secretion, AlphaLISA, 16 h; hits give low values; in the data active = activity change below about -50%; inconclusive = mostly about -30% to -49%; note: % is set by controls: 0 for no effect and ±100 for the full control effect
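THP-1 cells pretreated 1 hr with compounds (up to 57.5 uM final), then stimulated with LPS (250 ng/mL final) plus ATP (1.25 mM final); secreted IL-1B measured by AlphaLISA after 16 hr, decreased signal indicating inhibition.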
The depositor's hits bear a star; ? = inconclusive; / = no result given; ! = not confirmed by another sample; [ ] = remark or other dose. Only some compounds are listed: those with a hit (about 6.5% of all), similar ones and a draw of the others. Unless noted, calls come from the whole dose curve; as a rule, active = well fitted curve in the direction sought with a large enough effect; inconclusive = small, poorly fitted or top-dose-only effect, or another doubt; inactive = no such curve, though single readings can be large; an effect the other way counts as inactive or inconclusive.

SMILES	HT1080-NT tox	HT1080 IDH1KD tx	TGFb SMAD3 inh	HepG2 tox	Giardia killer	IL1B secr inh
CSc1nc(N)nc(SCC(=O)Nc2ccc(Cl)cc2)c1C#N	?	?	?	-51%	12	-78*
CC1=CC(=O)C=C(C)C1=NOS(=O)(=O)c1ccccc1	?	21µM*	?	-112%	13	-118*
COc1ccc(N2CCN(C(CNC(=O)C(=O)NCCCn3ccnc3)c3ccco3)CC2)cc1 (configuration not stated)	0%	0%	-6%	-13%	8	-1
CC1CCc2c(nc3sc4c(c3c2N)CCCC4)C1 (configuration not stated)	?	?	?	-47%	-1	-91*
CCC(=O)Nc1nc2ccccc2n1CCN(CC)CC	9%	-1%	-32%	-37%	-16	1
CCN1CCN(Cc2ccc(NC(=O)c3cc(NC(=O)C(=O)c4c[nH]c5ccccc45)cc(OC)c3)cc2C(F)(F)F)CC1	16µM*	?	?	11µM*!	31	-80*
CC(C)CNC(=O)CSc1nc2scc(-c3ccccc3)c2c(=O)[nH]1	-8%	0%	?	-32%	-16	24
O=C(Nc1cc(-c2nc3ncccc3o2)ccc1Cl)c1ccc([N+](=O)[O-])o1	?	?	?	5%	-83*	-23
Oc1ccccc1C1N=C(c2ccccc2)NC(c2ccccc2)=N1	9%	1%	0%	-39%	-6	-55*
CCOc1ccc2nc(NC(=S)NCc3ccccc3)sc2c1	?	4µM*	-6%	-28%	-18	-4
CCOc1ccc(NCc2cccn2-c2nnc(N3CCC(C(=O)NCCOC)CC3)s2)cc1	/	/	/	-4%	/	/
Cc1ccc(NC(=O)c2cc(S(=O)(=O)N3CCCCCC3)ccc2F)cc1F	/	/	-12%	-4%	/	/
O=C(CN1C(=O)NC2(CCCC2)C1=O)Nc1cccc(-c2nnc3n2CCCCC3)c1	18%	24%	0%	6%	16	22
CCc1ccc2oc(C(=O)NCc3ccncc3)c(C)c2c1	1%	-7%	-3%	-28%	10	-66*
COc1ccc(NC(=O)c2ccc(-n3nc(C)cc3C)cc2)cc1OC	5%	-2%	13%	0%	-6	-51*
Cc1cccc(/C=N/NC(=O)c2ccc(Br)cc2)c1	8%	4%	?	-12%	-16	-3
Cc1cc(C)n(C(=O)CNC(=O)C(c2ccccc2)c2ccccc2)n1	-3%	-4%	0%	-22%	8	-7
CCN(CC)c1ccc(NC(=O)c2ccc(S(=O)(=O)N3CCOCC3)cc2)cc1	-1%	2%	2%	47%	-11	-51*
CC1CCN(C2=NC(=O)/C(=C/c3cccc(O)c3)S2)CC1	-21%	-4%	-2%	-1%	-14	-75*
CN(c1ccc(C(=O)N2CCN(Cc3ccc4c(c3)OCO4)CC2)cc1)S(C)(=O)=O	-6%	0%	-17%	-22%	-5	0
C[C@@H]1CN([C@H](C)CO)C(=O)c2cc(NC(=O)Nc3ccc(C(F)(F)F)cc3)ccc2O[C@H]1CN(C)Cc1ccc(Cl)c(Cl)c1	?	?	11µM*	-111%	-11	-80*
CCCCCC(O)(c1ccccc1)C(CN1CCOCC1)c1ccccc1 (configuration not stated)	4%	9%	?	-24%	6	-10
CCN(CC(=O)NCc1cccs1)C(=O)C1CC(=O)N(c2ccc(OC)cc2OC)C1 (configuration not stated)	5%	-1%	1%	14%	9	-1
CCOC(=O)C(C)Oc1cccc2c(=O)n(CC(=O)NCc3ccccc3)ccc12 (configuration not stated)	0.52µM*	0.52µM*	?	-59%	1	-98*
Cc1[nH]n(-c2cccc3ccccc23)c(=O)c1C=Nc1ccc2[nH]c(=O)[nH]c2c1	13%	10%	-7%	15%	-28	22
SMILES	HT1080-NT tox	HT1080 IDH1KD tx	TGFb SMAD3 inh	HepG2 tox	Giardia killer	IL1B secr inh
O=C(Nc1nc(-c2cccs2)cs1)c1cccc(S(=O)(=O)N2CCCCCC2)c1	-20%	-21%	?	-17%	-11	-14
CCN1C(=O)C(O)(CC(=O)/C=C/C=C/c2ccccc2)c2ccccc21 (configuration not stated)	3%	-1%	9%	-3%	-4	?
COc1ccc(NC(=O)c2ccc3c(c2)CCN3S(=O)(=O)c2ccccc2)c(OC)c1	0%	4%	-4%	-63%	20	-17
COc1cccc(C(=O)CN2C(=O)C(C)(C)Oc3ccc(C(=O)N4CCOCC4)cc32)c1	5%	8%	?	9%	-5	20
COc1ccc(NC(=O)c2cccc3c(-c4cccnc4)coc23)cc1	?	2%	-11%	-7%	/	-3
O=c1cc(N2CCC3(CC2)OCCO3)[nH]c(=O)n1C1CCCCC1	2%	-1%	-14%	-41%	-2	-2
O=C(Nc1nc2ccc(S(=O)(=O)N3CCCC3)cc2s1)c1cccc(F)c1	/	/	-4%	-1%	/	/
CC(C)(C)c1ccc2c(c1)OC(C(=O)N/N=C\c1ccc[nH]1)CO2 (configuration not stated)	?	3.7µM*	-7%	-29%	-12	-12
N#CC1=C(N)Oc2n[nH]c(-c3cccs3)c2C1c1ccsc1 (configuration not stated)	2%	5%	0%	2%	-3	19
CCO[C@@H]1OC(C(=O)O)=C[C@H](c2coc3ccccc3c2=O)[C@H]1CCCO	4%	3%	3%	1%	-24	-2
O=C(Nc1nsc(-c2ccccc2)n1)c1ccc(F)cc1	-1%	8%	-5%	2.8µM*	-19	-17
CC1(C)CC(=O)C(N=Nc2ccc(C(F)(F)F)cc2[N+](=O)[O-])=C(O)C1	11%	12%	13µM*	-57%	-5	/
Nc1ccc2cc3[nH]c4cc(N)ccc4c3nc2c1	?	?	?	-23%	-12	-109*
O=C1C(N2CCOCC2)=C(n2nnc3ccccc32)C(=O)c2ccccc21	12µM*	16µM*	?	14µM*	-21	-78*
CC(=O)c1ccc(NC(=O)C(C)OC(=O)CCCN=C2NS(=O)(=O)c3ccccc32)cc1 (configuration not stated)	2%	4%	-10%	6%	-10	-3
COc1ccc(N/N=C(/C)c2cnnc(-c3ccccc3)n2)cc1	2%	23%	3%	-4%	6	11
CCOC(=O)C(C)Oc1cccc2c(=O)n(CC(=O)NCCc3ccccc3)ccc12 (configuration not stated)	-1%	-8%	-12%	-25%	-20	-53*
